Drawing on PubChem BioAssay AID1272365 (Small Molecule Screening Facility, UW Madison, 2018), this text covers inhibition for 94 compounds.

Where “and” joins values, the source holds several entries; their conditions need not be identical. Identical values can stand only once. Among all 430,000 compounds or so, about 2,600 (0.6%) were called active. No stated cut-off is given here; in the data, active means inhibition mostly above about 37% (no sharp cut-off); inactive means mostly below about 20%. What follows is part of a selection rich in actives, with near analogues and random picks from the rest.

In this assay the test system is PriA–SSB C-terminal tail interaction (Klebsiella pneumoniae). Kind of assay: inhibitors of Klebsiella pneumoniae PriA binding to SSB C-terminal tail, primary screen, biochemical, AlphaScreen (AID 1272365).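 On inhibition: plate controls were negative control peptide for no effect and reference peptide for full effect.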 To be noted: AlphaScreen SSBct-PriA binding, biotinylated peptide; at 33 µM, stronger effect = higher value.
For the compound `Cn1c(=O)c2nc(SCC(=O)Nc3ccc(F)c([N+](=O)[O-])c3)n(C)c2n(C)c1=O`, the inhibition is -5% (inactive).

On to `Cc1cc(=O)[nH]c(-n2ncc(C(=O)Nc3ccc(OC(F)(F)F)cc3)c2C)n1`, for which the inhibition is -10% (inactive).

For the compound `NCc1n[nH]c(=O)c2ccccc12`, the inhibition was -2% (inactive) and -4% (inactive).

For the compound `O=[N+]([O-])c1ccccc1Nc1ccc(O)cc1`, the inhibition is 46.7% (active).

In the case of `COc1cccc(Cn2cc(C(=O)c3ccccc3)c(=O)c3cc4c(cc32)OCCO4)c1`, the inhibition was -13% (inactive).

As to `CCCCC[n+]1ccn(C2=C([O-])c3ccccc3C(=O)C2=NS(=O)(=O)c2ccccc2)c1`, the inhibition was -14.3% (inactive).

In the case of `O=C(CSc1cccc2cccnc12)Nc1ccc(Br)cc1`, the inhibition was 27.6% (inactive).

As to `O=C(Cn1nc(-c2ccc(F)cc2)c2sc(N3CCCC3)nc2c1=O)NCc1ccccc1Cl`, the inhibition is -4% (inactive).

With `CN1CCN(C(=O)c2ccc(-c3ccc(Br)cc3)o2)CC1`, the inhibition was 39% (active) and 2.72% (inactive).

With `CS(=O)(=O)N1CCCCC1C(=O)Nc1nc(-c2ccccn2)cs1` (centres undefined), the inhibition was 79% (active).

Regarding `O=C(Nc1nc(-c2cc([N+](=O)[O-])cs2)cs1)C1CC1`, the inhibition was 16% (inactive).

Take `COc1ccc(CCN2COc3ccc4c(c3C2)O/C(=C\c2ccco2)C4=O)cc1OC`: the inhibition is 3% (inactive).

As to `CC(C)CCN1C(=O)C(C)(C)COc2cc(NC(=O)CN3C(=O)c4ccccc4C3=O)ccc21`, the inhibition is -6% (inactive).

Regarding `CCCN1C(=O)C(C)(C)COc2ccc(N)cc21`, the inhibition is 32% (inactive).

On to `COc1ccc(CCNS(=O)(=O)c2cccc([N+](=O)[O-])c2)cc1`, for which the inhibition was 0.99% (inactive).

In the case of `COC1(CNC(=O)C2CCN(S(C)(=O)=O)CC2)CCSC1` (centres undefined), the inhibition was -5% (inactive).

For the compound `O=S(=O)(NCC1(CO)CC1)c1cccc(Cl)c1`, the inhibition is -9% (inactive).

For the compound `Cc1cc2ncc(NC(=O)NCCOc3ccccc3)cn2n1`, the inhibition is -12% (inactive).

As for `O=C(NC[C@]1(O)CCc2ccccc21)c1ccccc1F`, the inhibition is -14% (inactive).

As for `Cc1ccc2c(c1)C1CN(C)CCC1N2C(=O)c1ccccc1NS(=O)(=O)c1ccc(F)cc1C` (centres undefined), the inhibition was -3.86% (inactive).

Take `O=C(Nc1nc(-c2ccccn2)cs1)c1ccc(-c2ccccc2)cc1`: the inhibition was -19% (inactive).

As for `CN(C)CC#CCNC(=O)c1c(F)cccc1Cl`, the inhibition is -2% (inactive).

As to `COc1ccc(NC(=O)NCC(c2ccc3c(c2)CCCN3C)N2CCCC2)cc1OC` (centres undefined), the inhibition is 25% (inactive).

`Cc1c(N)nc(-c2ccccn2)nc1Cl`: the inhibition is 47.3% (inactive).

Turning to `CCOc1cc(C=NNC(=O)c2cccc(S(=O)(=O)N3CCOCC3)c2)ccc1OCC(=O)N(C)C`, the inhibition is -12.5% (inactive).

In the case of `Cc1cc(=O)n(C)c(=O)n1CCCNc1ccccc1`, the inhibition is -14.1% (inactive).

Consider `COc1ccccc1NC(=O)CC(C)=NNC(=O)c1ccccn1`, for which the inhibition was -3.2% (inactive).

Take `O=[N+]([O-])c1cc(C(F)(F)F)ccc1NN=C1CCCC1`: the inhibition was 43.5% (active).

In the case of `COc1ccc(-c2ccc(CCC(=O)O)n2NC(=O)c2ccc(C(C)(C)C)cc2)cc1`, the inhibition was -5.78% (inactive).

In the case of `CCOC(=O)N1CCN(C(=O)Cn2nc(C(F)(F)F)n(C)c2=O)CC1`, the inhibition was 2% (inactive).

With `N#Cc1nccnc1N1CCC(CNC(=O)c2cc(=O)c3ccccc3o2)CC1`, the inhibition is -11% (inactive).

In the case of `O=C1c2ccccc2C(=O)c2c1cccc2N1CCN(C/C=C/c2ccccc2)CC1`, the inhibition was 68.2% (active).

Regarding `CCOc1ccc(N(CC)S(=O)(=O)c2cccc3nsnc23)cc1`, the inhibition was 4.13% (inactive).

For the compound `Cc1cccc(-n2cc(-c3ccccc3)c3c(Nc4ccc(Oc5ccc(Cl)cc5)cc4)ncnc32)c1`, the inhibition was -17% (inactive).

In the case of `COc1ccccc1CCNC(=O)CSc1nnc2ccc(-c3cccnc3)nn12`, the inhibition is -8.11% (inactive) and 15% (inactive).

Take `Cc1cc(OCC(=O)NC2CCN(C)CC2)ccc1[N+](=O)[O-]`: the inhibition was -23% (inactive).

Regarding `CCc1nc2ccccc2c(=O)n1N=Cc1ccc(OC)cc1`, the inhibition was 4.76% (inactive).

For `c1ccc(-c2ccc(N3CCNCC3)nn2)nc1`, the inhibition is 100% (active).

For `CN(C)CCN(C(=O)CCOc1ccccc1)c1nc2cc3c(cc2s1)OCO3`, the inhibition was 7% (inactive).

As to `CCOC(=O)c1c(NC(=O)c2c(F)cccc2F)sc2c1CCN(C(=O)OCC)C2`, the inhibition was -7% (inactive) and -12% (inactive).

Consider `Brc1ccc(CSc2nnc3ccc(-c4ccccn4)nn23)cc1`, for which the inhibition was -17% (inactive).

Regarding `COC(=O)Nc1nc(CC(=O)Nc2ccccc2OC)cs1`, the inhibition is -13% (inactive).

`CC(NC(=O)c1ccco1)C(=O)Nc1nc(-c2ccccn2)cs1` (centres undefined): the inhibition was 74.4% (active).

For `CCSc1ccccc1C(=O)N1CCN(c2ncnc3c2nnn3C)CC1`, the inhibition was -12% (inactive).

Regarding `O=C(NCCCn1ncccc1=O)c1cccc(C(F)(F)F)c1`, the inhibition was -10% (inactive).

On to `O=C(c1ccc(Br)o1)N1CCC(CSc2ccccn2)CC1`, for which the inhibition was 7% (inactive).

With `O=C(NC[C@H]1CCCN1c1ccccc1)c1cc(-c2ccco2)[nH]n1`, the inhibition is 47% (active).

Turning to `Cc1ccc2cccc(C(=O)N3CC(S(=O)(=O)Cc4ccco4)C3)c2n1`, the inhibition is -1% (inactive).

Turning to `CC1Oc2ccccc2OC1C(=O)N1CCN(c2nc3c(S(C)(=O)=O)cccc3s2)CC1` (centres undefined), the inhibition was -4% (inactive).

On to `CCc1ccc(S(=O)(=O)NN=Cc2ccc3c(c2)OCO3)cc1`, for which the inhibition was -15.4% (inactive).

On to `O=C(NCCn1nc(C(F)(F)F)c2c1CCCC2)c1c(F)cccc1Cl`, for which the inhibition is -4% (inactive).

Take `CN(C)S(=O)(=O)c1ccc(C(=O)NCc2nnc(SCc3c(F)cccc3Cl)o2)cc1`: the inhibition was 6% (inactive) and -7% (inactive).

Turning to `O=[N+]([O-])c1ccc(C=NN2CCN(c3ccc(Cl)cc3)CC2)cc1`, the inhibition was -20.9% (inactive).

On to `O=C(c1ccc(N2CCCCC2)nn1)N(Cc1ccccc1)c1ccccn1`, for which the inhibition is -19% (inactive).

As for `CC(C)CS(=O)(=O)C1CCN(C(=O)c2cccc(Oc3ccc(F)cc3)c2)CC1`, the inhibition was -1% (inactive).

As to `COCCN1CCCc2ccc(NS(=O)(=O)c3ccc(C)c(Cl)c3)cc21`, the inhibition is 54% (active).

`Cc1oc2cc(OCC(=O)c3ccc(F)cc3)ccc2c(=O)c1-c1ccccc1`: the inhibition was 7% (inactive).

Turning to `CCc1ccc(S(=O)(=O)NCC(O)COc2ccc(OC)cc2)cc1` (centres undefined), the inhibition was -7.77% (inactive).

Take `O=C(CN1C(=O)C2C3C=CC(C3)C2C1=O)Nc1nc(-c2ccccn2)cs1` (centres undefined): the inhibition was 84.8% (active).

Turning to `Cc1cc(=O)[nH]c(-n2nc(C)c(CCC(=O)Nc3ccc(Cl)cc3)c2C)n1`, the inhibition is -4% (inactive).

As to `O=C(NCCc1ccccc1)NCCC(O)c1ccccc1` (centres undefined), the inhibition is -6% (inactive).

In the case of `Cc1ccc2c(c1)C1CN(C)CCC1N2S(=O)(=O)c1cccc(F)c1` (centres undefined), the inhibition was 39.2% (active).

For the compound `COc1ccc(/C=N/Nc2ccccc2[N+](=O)[O-])c(C(=O)O)c1OC`, the inhibition result is “inactive”.

`Cc1ccc(C(=O)Oc2ccc(C(=S)N3CCOCC3)cc2)cc1`: the inhibition is -12.7% (inactive).

Turning to `c1ccc(-c2nnc3c4ccccc4c4ccccc4c3n2)nc1`, the inhibition is 81% (active).

For `CC(=O)Nc1ccc(C=NNC(=O)c2cccc(S(=O)(=O)N3CCOCC3)c2)cc1`, the inhibition is -5.31% (inactive).

Turning to `O=C(Nc1cc2ccccc2cc1NC(=O)c1ccc(N2C(=O)CCC2=O)cc1)c1ccc(N2C(=O)CCC2=O)cc1`, the inhibition is 0% (inactive).

As to `O=C(c1cc(-c2cccs2)on1)N1CCC[C@H](Cc2nc(-c3ccsc3)no2)C1`, the inhibition is 3% (inactive).

`COc1ccc(CCC(=O)NCCCn2nc(-c3ccccc3)ccc2=O)cc1`: the inhibition was 2% (inactive).

In the case of `c1cncc(-c2nnc3sc(-c4cc5ccccc5o4)nn23)c1`, the inhibition is -28% (inactive).

For the compound `COc1ncc(Br)c2ncccc12`, the inhibition is -7% (inactive).

For the compound `Cc1cc(-c2csc(Nc3ccccn3)n2)c(C)o1`, the inhibition is 2% (inactive).

As for `Cc1ccc(-n2ncc3c(=O)[nH]c(-n4nc(C)cc4NC(=O)Cc4ccccc4)nc32)cc1`, the inhibition is -5% (inactive).

With `Cc1cc(NC(=O)CSc2nnc(-c3ccc(Cl)s3)o2)no1`, the inhibition was 43.9% (active) and 1% (inactive).

Turning to `Cc1c(C(=O)Nc2nc(-c3ccccn3)cs2)cccc1[N+](=O)[O-]`, the inhibition is 25.8% (inactive).

For `Cn1ccnc1SCC1CCN(C(=O)c2nc3ccccc3s2)CC1`, the inhibition was 39% (active).

Turning to `CC1CCN(c2nc(-c3ccccn3)nc3ccccc23)CC1`, the inhibition is 102% (active).

Consider `COc1cc(NS(=O)(=O)CCc2ccccc2)ccc1N1CCCC1=O`, for which the inhibition is -16% (inactive).

For the compound `COc1ccc(OCC(=O)NN=C(C)CC(=O)Nc2ccc(OC)cc2[N+](=O)[O-])cc1`, the inhibition was -8.04% (inactive).

On to `Cc1nn(C)c(C)c1S(=O)(=O)NCC1CCN(c2ccccn2)CC1`, for which the inhibition is 2% (inactive).

As to `CC(C)CS(=O)(=O)C1CN(C(=O)c2ccc3nsnc3c2)C1`, the inhibition was -14% (inactive).

As to `CCOC(=O)c1c(-c2ccc(F)cc2)csc1NC(=O)CSc1n[nH]c(N)n1`, the inhibition was 9% (inactive).

In the case of `Cn1c(-c2ccc(F)cc2)cnc1SCC(=O)NNC(=O)Cc1ccccc1`, the inhibition is -3.92% (inactive).

For the compound `Cc1ccc(N2CCn3c2nc2c3c(=O)n(CCN3CCOCC3)c(=O)n2C)cc1Cl`, the inhibition was 0% (inactive).

Consider `C=CCn1c(N=Cc2ccc(OC)cc2)nc2ccccc21`, for which the inhibition was 10.8% (inactive).

For the compound `CSc1ccc(C=NNC(=O)CNc2ccc3ccccc3c2)cc1`, the inhibition was 47.7% (active).

Take `COc1ccc(Cn2c(CO)cnc2SCC(=O)Nc2cccc3ccccc23)cc1`: the inhibition is 41% (active).

In the case of `Cc1ccc2cc(C)c(N3CCC(C)CC3)nc2c1`, the inhibition was -34.6% (inactive).

`O=C(c1ccc(F)cc1)c1cn(Cc2ccc(F)cc2)c2cc3c(cc2c1=O)OCCO3`: the inhibition was 115% (active).

On to `Cc1cc(SCC(=O)Nc2ccc(OC(F)F)cc2)nc2ccccc12`, for which the inhibition is -2% (inactive) and -21% (inactive).

In the case of `COc1cc(OC)cc(-c2noc(-c3cc(-c4cc(C)ccc4C)n[nH]3)n2)c1`, the inhibition was -13% (inactive).

Take `CC1CCN(C(=O)Cn2c(-c3ccncc3)nc3ccccc32)CC1`: the inhibition was 4% (inactive).

As for `O=C1c2ccccc2C(=O)c2c1cccc2N1CCN(Cc2ccccc2)CC1`, the inhibition is 50.5% (inactive).

Regarding `COc1cc(C(CCN2CCN(c3ccccc3)CC2)c2c(OC)cc(OC)c3ccc(=O)oc23)cc(OC)c1OC` (centres undefined), the inhibition was -0.54% (inactive).
